Results: PubChem BioAssay AID1159580 (chemical genetic matrix, 2015)
The campaign covered roughly 5,500 compounds. About 2,000 (36%) were called active. Roughly 18% stayed inconclusive and do not appear here. No stated cut-off is given here; in the data, active means normalized growth mostly below about 0.91 (no sharp cut-off); inconclusive means no clear call, values can overlap the other calls; inactive means mostly above about 0.92. The list shows a part of the results.

Test: chemical genetic growth profiling, strain panel (AID 1159580);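 further: tested at 20 µM; growth read once vehicle control cultures reached saturation at 30 °C; 1 = growth at the plate median or of vehicle wells; lower values mean less growth of the strain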
Details: S. cerevisiae deletion strains, growth OD

Measured: normalized growth

COc1ccc(OC)c(-c2ccn[nH]2)c1OCc1ccccc1
inactive: locus YAR019C, strain CDC15, active compounds read low 0.995 | locus YBL105C, strain PKC1, active compounds read low 0.998 | locus YBR135W, strain CKS1, active compounds read low 0.994 | locus YBR136W, strain MEC1, active compounds read low 0.987 | locus YBR160W, strain CDC28, active compounds read low 0.994 | locus YDL017W, strain CDC7, active compounds read low 0.997 | locus YDL028C, strain MPS1, active compounds read low 0.974 | locus YDL101C, strain DUN1, active compounds read low 0.979 | locus YDL108W, strain KIN28, active compounds read low 0.987 | locus YDL132W, strain cdc53, active compounds read low 0.987 | locus YDL214C, strain PRR2, active compounds read low 0.893 | locus YDR052C, strain DBF4, active compounds read low 0.989 | locus YDR054C, strain cdc34, active compounds read low 0.985 | locus YDR226W, strain ADK1, active compounds read low 0.998 | locus YDR477W, strain SNF1, active compounds read low 0.905 | locus YER123W, strain YCK3, active compounds read low 0.762 | locus YER133W, strain GLC7, active compounds read low 0.886 | locus YFL009W, strain cdc4, active compounds read low 0.998 | locus YFL029C, strain CAK1, active compounds read low 0.995 | locus YFR003C, strain YPI1, active compounds read low 0.993 | locus YFR019W, strain FAB1, active compounds read low 0.832 | locus YFR028C, strain CDC14, active compounds read low 0.993 | locus YGR040W, strain KSS1, active compounds read low 0.874 | locus YGR052W, strain FMP48, active compounds read low 0.948 | locus YGR092W, strain DBF2, active compounds read low 0.864 | locus YHR030C, strain SLT2, active compounds read low 0.986 | locus YHR079C, strain IRE1, active compounds read low 0.999 | locus YHR082C, strain KSP1, active compounds read low 0.974 | locus YHR205W, strain SCH9, active compounds read low 0.97 | locus YIL147C, strain SLN1, active compounds read low 0.97 | locus YJL095W, strain BCK1, active compounds read low 0.953 | locus YJL128C, strain PBS2, active compounds read low 0.981 | locus YJL157C, strain FAR1, active compounds read low 0.887 | locus YJR016C, strain ILV3, active compounds read low 1 | locus YJR066W, strain TOR1 (second series), active compounds read low 0.808 | locus YJR066W, strain TOR1, active compounds read low 0.96 | locus YKL048C, strain ELM1, active compounds read low 0.948 | locus YKL067W, strain YNK1, active compounds read low 0.907 | locus YKL101W, strain HSL1, active compounds read low 0.926 | locus YKL193C, strain SDS22, active compounds read low 0.989 | locus YKL203C, strain TOR2, active compounds read low 0.953 | locus YLR113W, strain HOG1, active compounds read low 1.01 | locus YLR133W, strain CKI1, active compounds read low 0.924 | locus YLR403W, strain SFP1, active compounds read low 0.883 | locus YML070W, strain DAK1, active compounds read low 0.877 | locus YMR001C, strain CDC5, active compounds read low 0.993 | locus YMR205C, strain PFK2 (second series), active compounds read low 0.908 | locus YMR277W, strain FCP1, active compounds read low 0.993 | locus YNL006W, strain LST8, active compounds read low 0.985 | locus YNL020C, strain ARK1, active compounds read low 0.903 | locus YNL161W, strain CBK1, active compounds read low 0.995 | locus YNL183C, strain NPR1, active compounds read low 0.969 | locus YNL207W, strain RIO2, active compounds read low 0.997 | locus YNL222W, strain SSU72, active compounds read low 1 | locus YNL307C, strain MCK1 (second series), active compounds read low 0.922 | locus YOL078W, strain AVO1, active compounds read low 0.994 | locus YOL136C, strain PFK27, active compounds read low 0.908 | locus YOR061W, strain CKA2, active compounds read low 0.871 | locus YOR119C, strain RIO1, active compounds read low 0.936 | locus YOR231W, strain MKK1, active compounds read low 0.992 | locus YOR329C, strain SCD5, active compounds read low 0.999 | locus YPL031C, strain PHO85, active compounds read low 0.87 | locus YPL153C, strain RAD53, active compounds read low 0.869 | locus YPL204W, strain HRR25, active compounds read low 0.892 | locus YPL209C, strain IPL1, active compounds read low 0.994 | locus YPL256C, strain CLN2, active compounds read low 1.02 | locus YPR025C, strain CCL1, active compounds read low 0.994 | locus YPR106W, strain ISR1, active compounds read low 1 | locus YPR111W, strain DBF20, active compounds read low 0.999 | strain NNK1, active compounds read low 0.994 | strain TSCII, active compounds read low 0.992
